In all, about 35,000 sequences were measured (“fluorescence intensity (a.u.)”: median about 10,000, highest 2% from about 52,000 on). The full list was thinned out, with the highest values kept by preference.

The target in this assay is T1, OsWOX13 (Oryza sativa, UniProt Q5QMM3 1-267).
T1 sequence: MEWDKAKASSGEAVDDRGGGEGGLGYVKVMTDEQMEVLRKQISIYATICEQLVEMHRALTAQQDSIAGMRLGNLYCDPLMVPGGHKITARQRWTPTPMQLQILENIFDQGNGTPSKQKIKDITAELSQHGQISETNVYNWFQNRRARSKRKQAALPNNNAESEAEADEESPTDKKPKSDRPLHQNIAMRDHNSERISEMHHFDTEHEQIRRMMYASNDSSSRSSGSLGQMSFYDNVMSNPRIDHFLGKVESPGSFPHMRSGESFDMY
Description: protein-binding microarray (RPBM); PBS, 2% BSA, 51.3 ng/ul salmon testes DNA, 50 uM zinc acetate, 200 nM TF, 25 C, 1 h; high values mean tight binding. The conditions noted are these: protein: recombinant; tags: N-terminal polyhistidine and DsRed monomer fusion (pET32a); label: CyDye5-dUTP incorporated in the synthesized complementary strand; 3' TTTTT single-stranded linker to array surface; dsDNA, one strand shown. In short, it runs like this:
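Binding signal is defined as the fluorescence intensity of each feature in arbitrary units, read on an Axon 4000B scanner. Transcription factors with N-terminal polyhistidine and DsRed fusions came from E. coli BL21-CodonPlus and were purified on Ni–NTA. They were incubated at 200 nM for 1 h at 25 °C on a custom Agilent array that had been made double-stranded with Cy5-dUTP, with 50 µM zinc acetate present, and the array was washed.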
On to “CAGAATGACAACATTGACTGATTGACACTAGAAATACATACGGAGTCACCTAGTGCAG”, for which the binding signal is 39000 fluorescence intensity (a.u.).

With “CTATATAAAACTGATTGATTCATATTACTACGACGTTTTACGGAGTCACCTAGTGCAG”, the binding signal was 6690 fluorescence intensity (a.u.).

Take “CTGAGATGCTAATTGTGTGTACACTGTTGAGCACATTTGACGGAGTCACCTAGTGCAG”: the binding signal was 3680 fluorescence intensity (a.u.).

For the sequence “ACTAATTGACTACTCCCTGAATTTAAAGTTGATGGTCAGTCGGAGTCACCTAGTGCAG”, the binding signal was 61100 fluorescence intensity (a.u.).

With “CGACTGGATTGAAGCATTTTCTGCCTAGCTGTCTGTCTCTCGGAGTCACCTAGTGCAG”, the binding signal is 10100 fluorescence intensity (a.u.).

For the sequence “ATGATTTACTATTAATCTAGTCTATTGCTGAGATATACATCGGAGTCACCTAGTGCAG”, the binding signal was 11000 fluorescence intensity (a.u.).

Take “TAAGGTGCAGATTGATTTGCCATCCCAGAGCAGCAGCTTGCGGAGTCACCTAGTGCAG”: the binding signal was 29500 fluorescence intensity (a.u.).

Regarding “TTTAATCACAAGCAAATCAATTAACTCATCCATACTCATCCGGAGTCACCTAGTGCAG”, the binding signal is 24200 fluorescence intensity (a.u.).

As to “GCGAACTTAATTGCTGCTAGAATGCTGCTGAAATTGGTGACGGAGTCACCTAGTGCAG”, the binding signal was 8360 fluorescence intensity (a.u.).

As to “TTTAGACAGTAATTAAAGTCGAATTACATTGCATTGTTCGCGGAGTCACCTAGTGCAG”, the binding signal was 40300 fluorescence intensity (a.u.).

Take “ATTTATAAATTGATTTGGAGCACAGATCGATACGTGCAGACGGAGTCACCTAGTGCAG”: the binding signal is 53400 fluorescence intensity (a.u.).

Regarding “CTTAATTTGGCACTGCCCAAGAAAATTTTGACAAGTACTTCGGAGTCACCTAGTGCAG”, the binding signal was 9440 fluorescence intensity (a.u.).

“TGGCTGCTGATTGCAACAGTGGTACTGACATTAGCAGCAGCGGAGTCACCTAGTGCAG”: the binding signal was 16300 fluorescence intensity (a.u.).

As for “TAATACTTAATTAATTATATGCTAAATGCTTCTTCGTTTTCGGAGTCACCTAGTGCAG”, the binding signal was 27300 fluorescence intensity (a.u.).

In the case of “TTAGATTATTGAGTCAGATTACTATAAGCTAGATTATTATCGGAGTCACCTAGTGCAG”, the binding signal was 12500 fluorescence intensity (a.u.).

Turning to “ATTTTGTGGTAATCTATACAAATTACTATATCCCCAATTGCGGAGTCACCTAGTGCAG”, the binding signal is 4670 fluorescence intensity (a.u.).

As to “ATATTTTAAATAGTACTAAATTATTCTATAAATTTGGTCACGGAGTCACCTAGTGCAG”, the binding signal is 4350 fluorescence intensity (a.u.).

Regarding “GTTTCAATGATTGGTTGTTCACCCAACCCAAGTACCCAGCCGGAGTCACCTAGTGCAG”, the binding signal is 57400 fluorescence intensity (a.u.).

As to “ATAGTGATAGGTCTGTCAATGCAGTGAGGTCCTGAAAACCCGGAGTCACCTAGTGCAG”, the binding signal is 8210 fluorescence intensity (a.u.).

For “ACCCTCATCTCTTCTCCTGATTGAATTGTCTTCCTCAACCCGGAGTCACCTAGTGCAG”, the binding signal is 30400 fluorescence intensity (a.u.).

“GAGTAAATTGCACACGGATGCAATCAATTGACCTGTGCTGCGGAGTCACCTAGTGCAG”: the binding signal was 20000 fluorescence intensity (a.u.).

With “TGGACAACAATTCTTGATTGAATTTAATTAACGGATAACGCGGAGTCACCTAGTGCAG”, the binding signal was 28000 fluorescence intensity (a.u.).

For “CCGTTGGATTGGAATCGGAGGGCCTACAATGACTGAGTGCCGGAGTCACCTAGTGCAG”, the binding signal was 5860 fluorescence intensity (a.u.).

“ACAGTGTAATTACACTATGATTGTACTGTAATTACATTTGCGGAGTCACCTAGTGCAG”: the binding signal was 44000 fluorescence intensity (a.u.).

On to “TCTTGATTGGTTGTTTTGGTTTGTTTCTTATTTATGTTTGCGGAGTCACCTAGTGCAG”, for which the binding signal was 54100 fluorescence intensity (a.u.).

Take “TCCAATTGATTGCAAATCGATTCCTCACTCCTCTCTTATCCGGAGTCACCTAGTGCAG”: the binding signal was 57400 fluorescence intensity (a.u.).

For “AGAATGGTGATTAACTATTGGTGTTAATTAATTTGCTGCACGGAGTCACCTAGTGCAG”, the binding signal was 31000 fluorescence intensity (a.u.).

Regarding “CCATAATTTTGCAAAGACATCAAACCAAATAAAACCAATGCGGAGTCACCTAGTGCAG”, the binding signal is 6680 fluorescence intensity (a.u.).

As for “GACAGATTAATTAAAGAATCATCATTACTGCGATGCGACCCGGAGTCACCTAGTGCAG”, the binding signal is 16600 fluorescence intensity (a.u.).

On to “TTATGCATTAACAACGTAACTAATTTAATTTGATTAGTTTCGGAGTCACCTAGTGCAG”, for which the binding signal is 24000 fluorescence intensity (a.u.).

For “TAAATTGTACATGATATATGTCAAGTGTCAACGTCTGATTCGGAGTCACCTAGTGCAG”, the binding signal was 5030 fluorescence intensity (a.u.).

“CTTGATGATTAATCAATTCAATCTTGGCTGTCATGAGAGGCGGAGTCACCTAGTGCAG”: the binding signal is 62000 fluorescence intensity (a.u.).

Take “TATAAATTTAGTTAAATATATATAAAGAAGTTTGACTTATCGGAGTCACCTAGTGCAG”: the binding signal is 9160 fluorescence intensity (a.u.).

With “TTGGCGATTGATTGGGGAAAGGAAACTTTGCTAGGTCAATCGGAGTCACCTAGTGCAG”, the binding signal is 53500 fluorescence intensity (a.u.).

Regarding “GGAATTGGTAACAGCAAGCTTAACAGAGAAAGGTAGTCGACGGAGTCACCTAGTGCAG”, the binding signal was 8350 fluorescence intensity (a.u.).

For “TCTGGTCGTAAATTGACAACCAACCTTAAGAAAATCCAGGCGGAGTCACCTAGTGCAG”, the binding signal was 21300 fluorescence intensity (a.u.).

Turning to “GATGGTCTATTAGTCCGTGATTAATTAAGTATTAGCTATTCGGAGTCACCTAGTGCAG”, the binding signal is 8910 fluorescence intensity (a.u.).

In the case of “TGGAATGATGGATAAAGTCCAAGTTTGACCTGAGTCAAAGCGGAGTCACCTAGTGCAG”, the binding signal is 6270 fluorescence intensity (a.u.).

Consider “CACAATCACGAATTGAAGAAAGTCCTTCATTTCACATCAACGGAGTCACCTAGTGCAG”, for which the binding signal was 3660 fluorescence intensity (a.u.).

For “GCTCTGATTAATTTCAAACTTCGATTATGGACTAGTCAACCGGAGTCACCTAGTGCAG”, the binding signal is 53400 fluorescence intensity (a.u.).

Turning to “CGAATTAACTAGATCATATTACTCTTTCATGCAATAAACACGGAGTCACCTAGTGCAG”, the binding signal is 4320 fluorescence intensity (a.u.).

As for “TTCAATTTGATTTTGATTTTAGGTGAATCTATAGATATCACGGAGTCACCTAGTGCAG”, the binding signal was 9990 fluorescence intensity (a.u.).

With “TTCTATGATTGATTGGTCGATAGGAAGACATATAACAGCGCGGAGTCACCTAGTGCAG”, the binding signal was 65500 fluorescence intensity (a.u.).

For “AAAATTGACTATAAATGATTTGGAGCCGGTAGTTGGCTATCGGAGTCACCTAGTGCAG”, the binding signal is 51700 fluorescence intensity (a.u.).

In the case of “GTACATGAATTTTGATTAATTGCTAATTTTACATATGGATCGGAGTCACCTAGTGCAG”, the binding signal is 26000 fluorescence intensity (a.u.).

As to “AAATTAACTTAATTAATAAGTTGAGCAGCCTGTAGGCCTTCGGAGTCACCTAGTGCAG”, the binding signal was 17500 fluorescence intensity (a.u.).

With “TTTCTAATTTCTTTCAGCATCGTATTAATGTCGATATTAACGGAGTCACCTAGTGCAG”, the binding signal is 3250 fluorescence intensity (a.u.).

As to “CGTGGTCTCTAATTTGTTTTGTTCGTTCTCCTTTCTTGTTCGGAGTCACCTAGTGCAG”, the binding signal was 4660 fluorescence intensity (a.u.).

As for “ATCAATCACTACTGCATATTACTATAATCTCCTCTATACTCGGAGTCACCTAGTGCAG”, the binding signal is 5200 fluorescence intensity (a.u.).

With “GTTTGGATTGATTATTGGGACAGTGAAATTGACCATTTGACGGAGTCACCTAGTGCAG”, the binding signal is 39600 fluorescence intensity (a.u.).

Turning to “GTAAATTGATTTGTATATGGCCATTTCCAACCCAAAACACCGGAGTCACCTAGTGCAG”, the binding signal was 56300 fluorescence intensity (a.u.).

On to “AGGTGTTGATTTTGGGTGGCGGGCCCAATCGGATAGGCCACGGAGTCACCTAGTGCAG”, for which the binding signal is 3770 fluorescence intensity (a.u.).

In the case of “GCGTCCATCTAATCTAATCTAACCACCCTGCACGAATCGCCGGAGTCACCTAGTGCAG”, the binding signal was 8750 fluorescence intensity (a.u.).

In the case of “GCAAATTAACTTAATTAATAAGTTGAGCAGCCTGTAGGCCCGGAGTCACCTAGTGCAG”, the binding signal is 58200 fluorescence intensity (a.u.).

Consider “TATTAATTTGTAATTAATATTGAATAACGCTGCGTGAGTACGGAGTCACCTAGTGCAG”, for which the binding signal was 45900 fluorescence intensity (a.u.).

Regarding “AAACTAAATTTAGACAGGAGTTCAGGTGATGAGTCAATGGCGGAGTCACCTAGTGCAG”, the binding signal was 36800 fluorescence intensity (a.u.).

Turning to “CTGGACTGTCAAATCAAGGAGGATTGCGTACTAATCATGTCGGAGTCACCTAGTGCAG”, the binding signal is 9940 fluorescence intensity (a.u.).

“CGGATCCCATTCAATCATTCATTCATGTCGGATTGATGCCCGGAGTCACCTAGTGCAG”: the binding signal is 11800 fluorescence intensity (a.u.).

For “TCTAGAGAATTAGCCCTGATTATAATGTGAGACTTTGCATCGGAGTCACCTAGTGCAG”, the binding signal was 4870 fluorescence intensity (a.u.).

On to “TTGATAGATTGATCGTTAGTGCTTTTGTCCAATTTGTTCACGGAGTCACCTAGTGCAG”, for which the binding signal is 64200 fluorescence intensity (a.u.).

“CCTCATCCCTGATTGTGATTTTCTTTCCACACCACCCGGACGGAGTCACCTAGTGCAG”: the binding signal was 19500 fluorescence intensity (a.u.).

As for “ATCATGATTGCATGATTGATTGCACATTTGCATCATTTCCCGGAGTCACCTAGTGCAG”, the binding signal is 63400 fluorescence intensity (a.u.).

As for “CTCTACAGTAAATCAAACAGTAATCACACTCCAAACAAAACGGAGTCACCTAGTGCAG”, the binding signal was 5420 fluorescence intensity (a.u.).
